Measurements taken from PubChem BioAssay (NCATS).
“And” between values parts separate entries of the source, which are not always exact repeats. Equal values may be shown once. Results filed as inconclusive are left out. The source made the active and inactive calls. Calls come from the whole dose curve; as a rule, active = well fitted curve in the direction sought with a large enough effect; inconclusive = small, poorly fitted or top-dose-only effect, or another doubt; inactive = no such curve, though single readings can be large; an effect the other way counts as inactive or inconclusive.

How the values were obtained:
[1] = molecular target: Cellular tumor antigen p53 (Homo sapiens) (UniProt P04637); test: Primary qHTS for small molecule compounds that upregulate eGFP-tagged delta133p53alpha (in N-terminal) cells. (AID 2060322); conditions: NCI-H358 eGFP-delta133p53alpha fluorescence, 24 h; activation: active compounds read high; note: nearly all actives have a fitted effect of over 75% in size;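 for activation: series mostly up to about 56 µM; 0% = DMSO vehicle and 100% = reference activator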
Sequence of Cellular tumor antigen p53 (Homo sapiens) (P04637 whole entry, looked up): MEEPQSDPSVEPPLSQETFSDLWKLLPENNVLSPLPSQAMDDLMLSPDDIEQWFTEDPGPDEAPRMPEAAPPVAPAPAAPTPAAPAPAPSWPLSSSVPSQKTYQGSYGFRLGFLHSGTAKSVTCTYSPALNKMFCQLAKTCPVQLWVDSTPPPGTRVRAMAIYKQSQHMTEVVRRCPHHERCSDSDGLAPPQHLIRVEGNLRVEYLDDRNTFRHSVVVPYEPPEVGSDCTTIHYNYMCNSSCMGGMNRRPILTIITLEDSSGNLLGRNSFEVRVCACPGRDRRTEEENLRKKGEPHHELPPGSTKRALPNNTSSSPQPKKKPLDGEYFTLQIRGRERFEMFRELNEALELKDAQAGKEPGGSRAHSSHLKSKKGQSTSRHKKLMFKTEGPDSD
Method in brief: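 NCI-H358 cells pre-induced 24 h with 10 ng/ml doxycycline to express N-terminal eGFP-delta133p53alpha, then dosed 24 h at 37C without doxycycline; fixed, Hoechst-stained, GFP intensity by laser scanning cytometry, normalized to DMSO (0%) and 57.5 uM 5-azacytidine (100%).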

[2] = BET inhibitor-based combinations targeting novel dependencies in MECOM-rearranged (r) AML: SET-2 cell line (AID 2202231); conditions: SET-2 AML cells viability, CellTiter-Glo luminescence, 48 h; viability: active compounds read low, concentration not given here; note: nearly all actives have a fitted effect of over 35% in size;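 for viability: plate controls were DMSO treated cells for no effect and wells without cells for full effect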
Method in brief: (§1)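 Each compound was tested at eleven concentrations on cells seeded at 500/well. After two days' incubation, ATP-based luminescence reported viability; responses relative to DMSO and blank wells yielded AUC and cell-line-centred Z-AUC.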

[3] = BET inhibitor-based combinations targeting novel dependencies in MECOM-rearranged (r) AML: OCI-AML3 cell line (AID 2202232); conditions: Potency: OCI-AML3 viability; note: nearly all actives have a fitted effect of over 35% in size;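 for viability (% of control): series mostly up to about 46 µM; plate controls were DMSO vehicle wells for no effect and wells without cells for full effect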
Method in brief: as §1

[4] = BET inhibitor-based combinations targeting novel dependencies in MECOM-rearranged (r) AML: MV-4-11 cell line (AID 2202233); note: nearly all actives have a fitted effect of over 45% in size;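 for viability, % of control: plate controls were DMSO for no effect and blank wells for full effect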
Method in brief: (§2)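 First, 500 cells per well were seeded; next, drugs were pinned as 11-point doses; then plates sat 48 hr in the incubator; finally CellTiter-Glo was added and luminescence read, with AUC and Z-AUC computed.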

[5] = BET inhibitor-based combinations targeting novel dependencies in MECOM-rearranged (r) AML: HNT-34 cell line (AID 2202234); note: nearly all actives have a fitted effect of over 35% in size;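 for viability (% of control): plate controls were vehicle wells for no effect and cell-free wells for full effect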
Method in brief: as §2

[6] = BET inhibitor-based combinations targeting novel dependencies in MECOM-rearranged (r) AML: UCSD-AML1 cell line (AID 2202235); note: nearly all actives have a fitted effect of over 40% in size;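 for viability (% of control): series mostly up to about 46 µM; plate controls were DMSO vehicle wells for no effect and blank wells for full effect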
Method in brief: as §2

[7] = BET inhibitor-based combinations targeting novel dependencies in MECOM-rearranged (r) AML: AML-191 cell line (AID 2202236; note: nearly all actives have a fitted effect of over 35% in size;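 for viability (% of control): plate controls were vehicle wells for no effect and wells without cells for full effect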)
Method in brief: as §1

[8] = BET inhibitor-based combinations targeting novel dependencies in MECOM-rearranged (r) AML: AML-194 cell line (AID 2202237; note: nearly all actives have a fitted effect of over 40% in size;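 for viability (% of control): plate controls were vehicle wells for no effect and wells without cells for full effect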)
Method in brief: as §1
Potency is the fitted concentration of half-maximal effect.

N#Cc1cc(NC(=O)Nc2nnc(-c3ccncc3)s2)ccc1-c1cn[nH]c1
inactive: activation [1] -26.3% | viability [2] 111% | Potency [3] | Potency [4] | Potency [5] | Potency [6] | Potency [7] | Potency [8]

Cc1cnc(Nc2ccc(N3CCN(C)CC3)cc2)nc1Nc1cccc(S(=O)(=O)NC(C)(C)C)c1
inactive: activation [1] 28.8%
active: Potency [2] 2.63 µM | Potency [3] 5.25 µM | Potency [4] 0.662 µM | Potency [5] 0.833 µM | Potency [6] 1.86 µM | Potency [7] 2.63 µM | Potency [8] 2.95 µM

Nc1nc2c(c(=O)[nH]1)N(C=O)[C@H](CNc1ccc(C(=O)N[C@@H](CCC(=O)O)C(=O)O)cc1)CN2
inactive: activation [1] 10.2% | viability [2] 115% | Potency [3] | Potency [4] | Potency [5] | Potency [6] | Potency [7] | Potency [8]

S=c1nc[nH]c2nc[nH]c12
inactive: activation [1] -18.4% and 17.9%
active: Potency [2] 2.63 µM | Potency [3] 1.86 µM | Potency [4] 0.417 µM | Potency [5] 16.6 µM | Potency [6] 3.72 µM | Potency [8] 0.59 µM

Cc1cc2cc3c(C)cc(=O)oc3c(C)c2o1
inactive: activation [1] -5.86% and 16.7% | viability [2] 111% | Potency [3] | Potency [4] | Potency [5] | Potency [6] | Potency [7] | Potency [8]

COc1c(N2CCNC(C)C2)c(F)cc2c(=O)c(C(=O)O)cn(C3CC3)c12 (stereo not given)
inactive: activation [1] 12.6% and 24.5% | viability [2] 100% | Potency [3] | Potency [4] | Potency [5] | Potency [6] | Potency [7] | Potency [8]

COc1ccc(-c2cc(=O)c3c(O)cc(O[C@@H]4O[C@H](CO[C@@H]5O[C@@H](C)[C@H](O)[C@@H](O)[C@H]5O)[C@@H](O)[C@H](O)[C@H]4O)cc3o2)cc1O
inactive: activation [1] 25.9% | viability [2] 112% | Potency [3] | Potency [4] | Potency [5] | Potency [6] | Potency [7] | Potency [8]

CCCc1nc(C(C)(C)O)c(C(=O)O)n1Cc1ccc(-c2ccccc2-c2nn[nH]n2)cc1
inactive: activation [1] -5.2% | viability [2] 116% | Potency [3] | Potency [4] | Potency [5] | Potency [6] | Potency [7] | Potency [8]

Nc1ccn(C[C@@H](CO)OCP(=O)(O)O)c(=O)n1
inactive: activation [1] -2.13% | viability [2] 113% | viability (% of control) [3] 113% [at 8.46 µM] | viability, % of control [4] 126% [at 8.46 µM] | viability (% of control) [5] 82.3% [at 8.46 µM] | viability (% of control) [6] 104% [at 8.46 µM] | viability (% of control) [7] 91.5% [at 8.46 µM] | viability (% of control) [8] 105% [at 8.46 µM]

CCn1cc(C(=O)O)c(=O)c2cc(F)c(N3CCNCC3)cc21
inactive: activation [1] -8.37% and 13.6% | viability [2] 96.1% | Potency [3] | Potency [4] | Potency [5] | Potency [6] | Potency [7] | Potency [8]

NS(=O)(=O)c1cc2c(cc1Cl)NC(C(Cl)Cl)NS2(=O)=O (stereo not given)
active: Potency [3] 16.6 µM
inactive: activation [1] -14.1% and -9.47% | viability [2] 112% | Potency [4] | Potency [5] | Potency [6] | Potency [8]

NC(=O)c1cccnc1
inactive: activation [1] -14.2% and 9.71% | viability [2] 106% | Potency [3] | Potency [4] | Potency [5] | Potency [6] | Potency [8]

CC(C)C[C@H](NC(=O)[C@H](CCc1ccccc1)NC(=O)CN1CCOCC1)C(=O)N[C@@H](Cc1ccccc1)C(=O)N[C@@H](CC(C)C)C(=O)[C@@]1(C)CO1
active: Potency [1] 110 nM and 273 nM | Potency [2] 0.0833 µM | Potency [3] 0.0209 µM | Potency [4] 0.0209 µM | Potency [5] 0.0235 µM | Potency [6] 0.0417 µM | Potency [7] 0.0525 µM | Potency [8] 0.0525 µM

CN(C)c1ccc2nc3ccc(=[N+](C)C)cc-3sc2c1
active: Potency [1] 17.4 µM | Potency [2] 5.9 µM | Potency [3] 5.25 µM | Potency [4] 2.63 µM | Potency [5] 7.42 µM | Potency [6] 9.34 µM | Potency [7] 2.95 µM | Potency [8] 4.68 µM

N#Cc1ccc(NC(=O)Nc2ccccc2Br)c2n[nH]nc12
active: Potency [3] 14.8 µM
inactive: activation [1] -2.35% | viability [2] 105% | Potency [4] | Potency [5] | Potency [6] | Potency [8]

Cc1cc(OCCCS(C)(=O)=O)cc(C)c1-c1cccc(COc2ccc3c(c2)OC[C@H]3CC(=O)O)c1
inactive: activation [1] 5.3% | viability [2] 98.7% | Potency [3] | Potency [4] | Potency [5] | Potency [8]

COc1cc([C@@H]2c3cc4c(cc3[C@H](O)[C@H]3COC(=O)[C@H]23)OCO4)cc(OC)c1OC
active: Potency [2] 0.0372 µM | Potency [3] 0.0372 µM | Potency [4] 0.0417 µM | Potency [6] 0.0417 µM | Potency [7] 0.0372 µM
inactive: activation [1] 24.1%

C#C[C@]1(O)CC[C@H]2[C@@H]3CCC4=CC(=O)CC[C@@H]4[C@H]3CC[C@@]21CC
inactive: activation [1] -5.86% | viability [2] 103% | Potency [3] | Potency [5] | Potency [8]
active: Potency [4] 13.2 µM

CN1CCN(c2cc(C(=O)Nc3ccc4c(c3)-c3c(c(C(N)=O)nn3-c3ccc(F)cc3)CC4)c(Cl)cn2)CC1
active: Potency [2] 8.33 µM | Potency [3] 16.6 µM | Potency [4] 7.42 µM | Potency [5] 7.42 µM | Potency [7] 8.33 µM
inactive: activation [1] 10.2%
